# Test results taken from PubChem BioAssay AID463213 (Sanford-Burnham Center for Chemical Genomics, 2010).
# Screen size: about 7,400 compounds; about 4,100 (55%) were called active. So high a share suggests a set chosen from earlier hits. Not all results are given here. A number with no mark means an inactive call.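 How the source made its calls: active means inhibition of yeast growth at or above a set limit in either of two repeat tests at 20 µM; inactive means the rest.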
# Assay: growth inhibitors of tim10-1 mutant yeast, confirmation, single concentration, luminescence, S. cerevisiae (AID 463213);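 further: tim10-1 mutant grown at permissive 25 °C to find synthetic lethal compounds; 0% = DMSO yeast wells and 100% = medium wells without yeast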
# Conditions: S. cerevisiae tim10-1 ts strain growth, BacTiter-Glo, 24 h; at 20 µM; active compounds read high
row,Compound,inhibition
1,CCOc1cc(-c2conc2N)cc(OCC)c1OCC,20.5%
2,CC(C)(C)NC(=O)NC(=O)COC(=O)CCC1CCCCC1,37.9% (active)
3,O=C(/C=C/Sc1ncn[nH]1)c1ccc(Cl)cc1,69.7% (active)
4,CCOC(=O)C1Cn2c(nc3c(c2=O)C(C)(CC)Cc2ccccc2-3)S1 (stereo not given),10%
5,CCCN(CC1COc2ccccc2O1)C(=S)Nc1ccc(C)cc1 (stereo not given),36.7% (active)
6,Cc1cccc(NC(=S)NCc2ccc3[nH]c4c(c3c2)CCCC4)c1,35.3% (active)
7,Clc1ccc(Nc2nc(-c3cccs3)cs2)nc1,15%
8,CCn1c(COc2c(C)cccc2C)nnc1SCc1nc2ccccc2c(=O)[nH]1,20.1%
9,C/C(=N\Nc1nc(Nc2ccccc2)nc(N2CCOCC2)n1)c1cccs1,24.8%
10,O=C1OC(/C=C/c2ccccc2)=NC/1=C/c1ccco1,3%
11,O=[N+]([O-])c1ccc2oc(-c3cccc(O)c3)nc2c1,49.8% (active)
12,O=[N+]([O-])c1ccc(N/N=C2/CCCCC2c2ccccn2)c([N+](=O)[O-])c1 (stereo not given),38.6% (active)
13,O=C1NC(Nc2nc3ccccc3s2)(C(F)(F)F)C(=O)N1C1CCCCC1 (stereo not given),35.5% (active)
14,Cc1cccc(C2c3[nH]c4ccccc4c3CCN2C(=O)c2cc(-c3cccn3C)n[nH]2)n1 (stereo not given),14.3%
15,O=C(Nc1ccccc1)c1nnsc1S(=O)(=O)c1ccc(Cl)cc1,85.3% (active)
16,Cc1ccc(Oc2nc(-c3ccccn3)nc3ccccc23)cc1,35.5% (active)
17,COc1ccc(C(=O)/C=C/c2ccc(-c3ccccc3)cc2)cc1CSCC(=O)O,22.9%
18,COc1ccc(C(=O)Nc2ccccc2C(=O)N/N=C/c2ccccc2OC)cc1,56.6% (active)
19,O=C(Cc1ccc(Cl)c(Cl)c1)Nc1ccc(SC(F)F)cc1,35.9% (active)
20,Cc1ccc(SC(CC(=O)c2ccc(C(C)(C)C)cc2)C(=O)O)cc1 (stereo not given),38.5% (active)
21,CCOC(=O)N1CCC(N2Cc3cccc(C(=O)Nc4c(C)cccc4CC)c3C2=O)CC1,16.6%
22,CCCCCCCCCCCCCCCC(=O)OC/C=C(C)/C=C/C=C(C)/C=C/C1=C(C)CCCC1(C)C,17.2%
23,Nc1nc(-c2ccccc2)cc(-c2ccccc2)n1,10%
24,Cc1nc2ccccc2cc1OCc1ccc(F)cc1,9.05%

row,Compound,inhibition
1,Cc1ccc(OS(=O)Nc2cccc3nccnc23)cc1 (stereo not given),25.4%
2,CCOc1cccc(-c2nn3c(-c4ccccn4)nnc3s2)c1,39% (active)
3,c1ccc(-c2cn3c(n2)CCc2ccc4cccnc4c2-3)cc1,30.3% (active)
4,O=C(Cc1ncc(C(F)(F)F)cc1Cl)Nc1cccc(Br)c1,30.4%
5,CCC(C)(C)n1nnnc1CN1CCN(c2nc3ccc(C)cc3cc2C#N)CC1,35.2% (active)
6,C/C(=N\NC(=O)CNc1cccc2ccccc12)c1ccc(Br)s1,26.1%
7,COc1ccc(/C=C2/SC(=O)N(CCCCCC(=O)Nc3ccccc3C(=O)O)C2=S)cc1,4.8%
8,CC(NC(=S)Nc1ccccc1)C1COc2ccccc2O1 (stereo not given),37.4% (active)
9,Cc1oc2cc(Br)c(O)c(Br)c2c1C(=O)c1ccccc1,36.2% (active)
10,CCOC(=O)c1ccccc1CN1C(=O)c2ccccc2S1(=O)=O,17.6%
11,CCc1cccc(CC)c1NC(=S)NCc1ccc2[nH]c(C)cc2c1,35.8% (active)
12,O=C(C(=O)N1CCc2ccccc2C1)c1c[nH]c2ccccc12,12.1%
13,Nc1ccccc1Sc1ccc(C(F)(F)F)cc1[N+](=O)[O-],61.2% (active)
14,O=C(/C=C/c1ccc(Cl)c([N+](=O)[O-])c1)c1cccnc1,62% (active)
15,Cc1cccc(N=Nc2c(O)[nH]c3ccc(F)cc23)c1,51.5% (active)
16,c1c2c(cc3sc(N4CCCCC4)nc13)OCCO2,27.8%
17,COc1cc(Cl)c(C)cc1NC(=O)CSc1nnc(-c2ccco2)n1CC(C)C,24.4%
18,CCCCC(=O)Nc1nc(C)c(-c2csc(Nc3ccc(Cl)cc3)n2)s1,31% (active)
19,Cc1ccc(-c2csc(-c3c[nH]c4ccccc34)n2)cc1,50.9% (active)
20,CN(C)CCN(C(=O)C1=COCCO1)c1nc2ccc(Cl)cc2s1,69% (active)
21,N/C(=N\OC(=O)Cc1ccccc1[N+](=O)[O-])c1ccc(Br)cc1,55.3% (active)
22,CCCCC(O)(CCCC)C(=O)NN(C(=O)CCl)c1ccccc1,36.3% (active)
23,CC(C)Cn1c(N)c(C(=O)NCc2cccs2)c2nc3ccccc3nc21,22.4%
24,Cc1cccc(/C(N)=N/OC(=O)c2ccccc2Cl)c1,50.9% (active)

row,Compound,inhibition
1,CC1CCc2c(sc3nc4n(c(=O)c23)CCS4)C1 (stereo not given),37.5% (active)
2,CCOc1ccc2nc(N3CCCN(C(=O)Nc4ccccc4C)CC3)c(C#N)cc2c1,26.7%
3,O=C1Nc2ccc(Br)cc2/C1=N/N=C/C1=C(N2CCOCC2)C(=C\c2ccccc2)/CC1,59.5% (active)
4,Cc1cccc(NC(=O)c2ccc([N+](=O)[O-])o2)c1,50.1% (active)
5,Oc1c(Cl)cc(Cl)c(Cl)c1Cc1c(O)c(Cl)cc(Cl)c1Cl,88.7% (active)
6,Cc1[nH]n(C(N)=S)c(=O)c1N=Nc1ccc(Cl)cc1Cl,61.3% (active)
7,CCOC(=O)Cc1csc(SCC(=O)NC(C)C23CC4CC(CC(C4)C2)C3)n1 (stereo not given),40.4% (active)
8,Cc1ccc(C(C[N+](=O)[O-])c2c(C)cc3ccccn23)cc1 (stereo not given),30.6% (active)
9,CCC(=O)Nc1nc2ccccc2n1Cc1ccccc1C,18%
10,O=c1c(Cl)c(NCc2ccc(F)cc2Cl)cnn1C12CC3CC(CC(C3)C1)C2,44.2% (active)
11,CN(C(=O)COc1nnc(-c2cccs2)c(-c2cccs2)n1)c1ccccc1,17%
12,O=C(NC1CCCCC1)c1ccc(-c2ccc(Cl)cc2)o1,39% (active)
13,Cc1ccc2c(c1)c1ncnc(N3CCc4ccccc4C3)c1n2C,22.1%
14,Cc1ccc(C(=O)COc2cccc(NC(=O)c3ccco3)c2)cc1,5.8%
15,CCOC(=O)C1(S(=O)(=O)c2ccccc2)CCN(Cc2ccccc2)CC1,14.3%
16,C[C@@H](NC(=O)OC(C)(C)C)c1nnc(S(=O)(=O)Cc2ccccc2)o1,48.3% (active)
17,CNC(C)C#Cc1ccc2sc3cc(OC)c(OC)cc3c(=O)c2c1 (stereo not given),31.8% (active)
18,Fc1ccccc1/C=C1\CCCC2=C1Nc1ncnn1C2c1ccccc1F (stereo not given),30.5% (active)
19,COc1ccc(C(=O)OCC(=O)c2cc(C)n(CC3CCCO3)c2C)cc1[N+](=O)[O-] (stereo not given),6%
20,Cc1ccccc1Nc1nnc(SCC(=O)c2cc3ccccc3o2)s1,33.8% (active)
21,Cc1cc(N)n2nc(-c3ccc(C(C)(C)C)cc3)cc2n1,42% (active)
22,Fc1cccc(Cl)c1CSc1ccc(-c2ccco2)nn1,39.5% (active)
23,CCN1/C(=C\c2ccc3ccccc3[n+]2CC)Sc2cc(C)ccc21,59% (active)
24,COc1ccccc1C1SCCN1C(=O)c1ccc([N+](=O)[O-])cc1 (stereo not given),15.9%

row,Compound,inhibition
1,N/C(=N\OC(=O)Nc1ccc(Cl)c(Cl)c1)c1ncc(C(F)(F)F)cc1Cl,67.4% (active)
2,CCc1ccc(C(=O)NC(=S)Nc2ccccc2N2CCOCC2)cc1,17.1%
3,O=C(CCc1ccc(S(=O)(=O)N2CCOCC2)cc1)Nc1ccc2ccccc2c1,28.1%
4,O=C(NCCc1ccc(F)cc1)c1ccc(S(=O)(=O)N2CCCCC2)cc1,43.5% (active)
5,CC(C)CCNC(=O)c1ccc2c(Cl)c3c(nc2c1)CCC3,35% (active)
6,COc1ccccc1CSc1ncc(-c2ccc([N+](=O)[O-])cc2)[nH]1,27.1%
7,N#CC1(C#N)C(C(=O)C23CC4CC(CC(C4)C2)C3)C12CCOCC2 (stereo not given),41.9% (active)
8,O=c1c(-c2ccc3c(c2)OCCO3)c(C(F)(F)F)oc2cc(O)cc(O)c12,22.5%
9,Cc1cccc(OCCNC(=S)NC(=O)c2cccnc2)c1,27.1%
10,N#Cc1ccc(CSc2nnc(-c3ccccn3)n2-c2ccc(Cl)cc2)cc1,30.9%
11,CC(C)CC(=O)NC(=S)Nc1ccc(F)cc1F,24.9%
12,CCOC(=O)/C=C/c1ccc(C(F)(F)F)cc1S(=O)(=O)NC(C)(C)C,29.9%
13,CCCc1cc(-c2nc(-c3ccc(C)cc3)cs2)ccn1,34.8% (active)
14,Cc1nnnn1/C(=C\c1ccccc1)C(=O)OCC(=O)N1CC2(C)CC1CC(C)(C)C2 (stereo not given),48.4% (active)
15,N/C(=N\OC(=O)c1cc(-c2ccccc2)nc2ccccc12)c1ccncc1,70.7% (active)
16,O=C(/C(=C/c1cccc(Cl)c1)c1nc2ccccc2[nH]1)c1ccccc1,38.7% (active)
17,CCn1nc(C)c(NC(=O)/C=C/c2ccc(OC)c(COc3ccc(Br)cc3)c2)c1C,19.9%
18,COC(=O)CSc1snnc1-c1ccc(Cl)c(Cl)c1,31.9% (active)
19,O=C(Oc1ccc(-c2nc(-c3ccccn3)no2)cc1)c1ccccc1,30.3%
20,Oc1c(C(c2ccccn2)N2CCOCC2)ccc2cccnc12 (stereo not given),16.2%
21,CSc1ccc(S(=O)(=O)NC2CCCCC2)cc1,22.4%
22,Cc1[nH]n(-c2ccc([N+](=O)[O-])cc2)c(=O)c1C=NCCN1CCN(C(=O)c2ccccc2F)CC1,40.4% (active)
23,O=S(=O)(Nc1ccc(O)c2ccccc12)c1ccc(OC(F)(F)F)cc1,32.2% (active)
